Screening data deposited in PubChem BioAssay by National Center for Advancing Translational Sciences (NCATS).
Hits are enriched below; roughly 9.3% of the tested compounds scored in any of these assays.
HCV inh – qHTS Assay for Inhibitors of Hepatitis C Virus (HCV); AID 651820, 2012; Huh7.5.1 HCVcc-Cre infection, luciferase reporter, 44 h; Potency, µM (top dose mostly 41.8 µM), usual class: inhibitors; hit rate 3.4% among 340,000
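Cells (1,000/well) were plated 4 h before compound, then infected with HCVcc-Cre virus (~0.5 moi). After 44 h further culture, infection was read as luciferase luminescence following a 15 min substrate incubation at room temperature.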
Sm TGR block – qHTS Assay for the Inhibitors of Schistosoma Mansoni Peroxiredoxins; Potency, µM (highest dose often 114 µM), actives largely listed as inhibitors; Schistosoma mansoni thioredoxin glutathione reductase (TGR), Q962Y6; purified TGR, DTNB reduction, TNB absorbance 405 nm; hit rate 3% among 360,000; further: nearly all actives have a fitted effect of over 60% in size
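First, TGR (20 nM dispensed) and NADPH were mixed with compound. Second, a 15 min room-temperature incubation followed. Third, further NADPH and then DTNB were added to start the reaction. Finally, TNB absorbance was monitored kinetically.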
HCMV inh – qHTS Assay for inhibitors of the human cytomegalovirus (HCMV); activity change, negative = inhibition, % at 57.5 µM; HFF cells, HCMV-luciferase reporter, 72 h; hits give low values; AID 1259415, 2018; hit rate 4.5% among 410,000; in the data active means activity change below about -60%; inconclusive means no clear call, values can overlap the other calls; inactive means above about -39%
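Steps: HFFs plated, 16 h 37C; compounds added; HCMV-luciferase added to MOI 1 PFU/cell; 72 h 37C; OneGlo reagent, 5 min room temperature; luminescence read, normalized to controls.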
Vaccinia Venus – qHTS for Stage-Specific Inhibitors of Vaccinia Orthopoxvirus: Venus Reporter Primary qHTS. Vaccinia virus Venus reporter expression, fluorescence. Potency, µM (highest dose often 36.5 µM), hits mostly inhibitors. hit rate 0.46% among 330,000. AID 720580, 2013; calls by dose curve; tested in A549 cells; further: nearly all actives have a fitted effect of over 30% in size
FMDV inh – High Throughput Screening for Foot and Mouth Disease Virus Antivirals; FMDV antiviral cell-based qHTS; Potency, µM (highest dose often 57.9 µM), actives largely listed as inhibitors; hit rate 1.2% among 410,000; calls by dose curve; tested in HEK293T cells; further: read-out not given here; nearly all actives have a fitted effect of over 45% in size
VACV mCherry inh – qHTS for Stage-Specific Inhibitors of Vaccinia Orthopoxvirus: mCherry Reporter Primary qHTS; Vaccinia virus mCherry reporter infection, fluorescence; Potency, µM (titrated, usually from 36.5 µM), actives largely listed as inhibitors; hit rate 0.63% among 310,000; AID 720579, 2013; calls by dose curve; tested in A549 cells; further: nearly all actives have a fitted effect of over 35% in size
Hits are given with their value; [ ] = another dose, or the depositor's remark. Unless noted, the call rests on the fitted dose curve; in most records, active means well fitted curve in the direction sought with a large enough effect; inconclusive means small, poorly fitted or top-dose-only effect, or another doubt; inactive means no such curve, though single readings can be large; an effect the other way counts as inactive or inconclusive.

`CC1CCOC(=O)C=CC=CC(=O)OC2CC3OC4C5OC5(C)C(O)CC4(COC(=O)C1O)C2(C)C31CO1` (configuration not stated) gave HCMV inh -98.
Screening COc1ccc(O)c(C=Nc2cc(NC(C)=O)c(Cl)cc2Cl)c1 returned HCV inh inactive, Sm TGR block inactive, HCMV inh -102, Vaccinia Venus inactive, FMDV inh inactive and VACV mCherry inh inactive.
Screening Cc1cccc(N2CCN(C(=O)C3CCCN(S(=O)(=O)c4ccc(Br)s4)C3)CC2)c1C (configuration not stated) returned Sm TGR block inactive, HCMV inh -62, Vaccinia Venus inactive[7.34 µM], FMDV inh inconclusive and VACV mCherry inh inactive[7.34 µM].
For Cc1cccc(C(=O)NCC(c2ccc3c(c2)OCO3)N2CCOCC2)c1 (configuration not stated) the results were Sm TGR block 25µM, HCMV inh inactive, Vaccinia Venus inactive, FMDV inh inactive and VACV mCherry inh inactive.
`CC(C)Cc1cc(C(=O)NCc2cccnc2)no1` gave HCV inh inactive, Sm TGR block inactive, HCMV inh inactive, Vaccinia Venus inactive, FMDV inh inactive and VACV mCherry inh inactive.
Screening CC(NC(=O)[C@H](C)NC(=O)N1CCn2c1nc1ccccc12)c1ccccc1 (some centres not stated) returned HCV inh inactive, Sm TGR block inactive, HCMV inh inactive and FMDV inh inactive.
For O=C(CN1N=C(c2ccc(Cl)cc2)CCC1=O)NCCc1ccccc1 the results were Sm TGR block inactive, HCMV inh inactive, Vaccinia Venus inactive, FMDV inh inactive and VACV mCherry inh inactive.
`Cc1ccc2nc(-c3cccc(Cl)c3)c(Cc3ccccc3)n2c1` gave HCMV inh inactive, Vaccinia Venus inactive, FMDV inh inactive and VACV mCherry inh inactive.
`C=CCn1c(SCC(=O)Nc2ccccc2C)nc2sc(C)c(C)c2c1=O` gave HCV inh inactive, Sm TGR block inactive, HCMV inh inconclusive, Vaccinia Venus inactive, FMDV inh inactive and VACV mCherry inh inactive.
Screening C#CCNC(=O)C1=C[C@H](c2csc3ccccc23)C[C@H](OCc2ccc(CO)cc2)O1 returned HCV inh inconclusive, Sm TGR block inactive, HCMV inh inactive, Vaccinia Venus inactive, FMDV inh inconclusive and VACV mCherry inh inactive.
`Cc1c(C(=O)N2CCOCC2)sc2ncn(CC(=O)N3CCC(C)CC3)c(=O)c12` gave HCV inh inactive, Sm TGR block inactive, Vaccinia Venus inactive, FMDV inh inactive and VACV mCherry inh inactive.
For COc1ccc(NC(=O)c2ccccc2[N+](=O)[O-])cc1 the results were HCV inh inactive, Sm TGR block inactive, HCMV inh inconclusive, Vaccinia Venus inactive, FMDV inh inactive and VACV mCherry inh inactive.
For O=C1CC(/C=C/c2ccncc2)=Nc2ccccc2N1 the results were HCV inh inconclusive, Sm TGR block inconclusive, HCMV inh -99, Vaccinia Venus inactive, FMDV inh inactive and VACV mCherry inh inconclusive.
Cc1ccc2nc(Cl)c(C3CC(c4ccco4)=NN3S(C)(=O)=O)cc2c1 (configuration not stated) was read as HCV inh inactive, Sm TGR block 14µM, HCMV inh inactive, Vaccinia Venus inactive, FMDV inh inactive and VACV mCherry inh inactive.
CCC1(C)Cc2nc(Cl)c(C#N)cc2CO1 (configuration not stated) was read as HCV inh inactive, Sm TGR block inconclusive, HCMV inh inconclusive and FMDV inh inactive.
C=CCSC1=N/C(=C\c2ccsc2)C(=O)S1 was read as HCV inh inactive, Sm TGR block inactive, HCMV inh inactive, Vaccinia Venus inactive and FMDV inh inactive.
For CC1Cc2ccccc2N1c1ncnc2c1nnn2Cc1ccccc1 (configuration not stated) the results were HCV inh 11µM, Sm TGR block inactive, HCMV inh inconclusive and FMDV inh inactive.
For COc1ccc2nc(Nc3nc(CSc4ccc(C)cc4)cc(=O)[nH]3)nc(C)c2c1 the results were HCV inh inactive, Sm TGR block inactive, HCMV inh -67, Vaccinia Venus inactive, FMDV inh inactive and VACV mCherry inh inactive.
